Measurements published in PubChem BioAssay.
For some of these results: Results with a measured potency or affinity are listed apart. Calls of active or inactive are those of the source. Unless noted, how the calls were made is not given here.

Key:
[1] = antimalarial activity against Dd2 strain (AID 2302;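 active means growth inhibition above 50% at the single 2 µM test dose, taken to imply half-maximal potency below 2 µM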;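 further: 0% = DMSO untreated growth and 100% = chloroquine plus artemisinin killed control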); conditions: P. falciparum Dd2 in RBCs, LDH growth readout, 72 h; at 2 µM; hits give high values
[2] = HepG2 cytotoxicity, primary screen, cytotoxicity control for P. falciparum antimalarial project, cell-based, ATP luminescence (AID 2303;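 active means inhibition above 50%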;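 further: 0% = DMSO wells and 100% = digitonin-killed cells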); conditions: HepG2 viability, 24-48 h, at 10 µM, hits give high values
[3] = target: L-lactate dehydrogenase (Plasmodium falciparum (isolate CDC / Honduras)) (UniProt Q27743); assay: PfLDH activity inhibition – cell lysate, 3D7 strain, counter-screen for P. falciparum growth inhibition project (AID 2304);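 further: 0% = vehicle and 100% = reference inhibitor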; conditions: P. falciparum 3D7 crude extract, LDH APAD/NBT absorbance; at 2 µM; hits give high values
Sequence of L-lactate dehydrogenase (Plasmodium falciparum (isolate CDC / Honduras)) (Q27743 whole entry, looked up): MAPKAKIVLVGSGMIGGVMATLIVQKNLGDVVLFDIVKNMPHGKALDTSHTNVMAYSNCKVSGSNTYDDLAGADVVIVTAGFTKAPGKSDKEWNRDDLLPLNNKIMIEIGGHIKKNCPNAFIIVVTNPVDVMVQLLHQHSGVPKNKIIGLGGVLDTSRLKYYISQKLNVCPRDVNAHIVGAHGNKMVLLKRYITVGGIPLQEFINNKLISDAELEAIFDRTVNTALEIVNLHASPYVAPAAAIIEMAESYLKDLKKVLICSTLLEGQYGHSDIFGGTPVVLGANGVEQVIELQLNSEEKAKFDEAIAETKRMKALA

[4] = inhibition of 3D7 malaria parasite growth – strain 3D7 (AID 2306);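 further: 0% = DMSO wells and 100% = chloroquine plus artemisinin control wells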; conditions: P. falciparum 3D7 erythrocytic growth, LDH absorbance, 72 h; at 2 µM; hits give high values
[5] = target: Calcium-dependent protein kinase 1 (Plasmodium falciparum (isolate 3D7)) (UniProt P62344); assay: PfCDPK1 kinase inhibitors, biochemical, TCAMS library (AID 1159585; cut-off not given, nearly all actives have IC50 up to about 0.98 µM;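 further: inhibitors leave more ATP so luminescence rises with inhibition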); conditions: recombinant PfCDPK1, Kinase-Glo ATP depletion luminescence
Sequence of Calcium-dependent protein kinase 1 (Plasmodium falciparum (isolate 3D7)) (P62344 whole entry, looked up): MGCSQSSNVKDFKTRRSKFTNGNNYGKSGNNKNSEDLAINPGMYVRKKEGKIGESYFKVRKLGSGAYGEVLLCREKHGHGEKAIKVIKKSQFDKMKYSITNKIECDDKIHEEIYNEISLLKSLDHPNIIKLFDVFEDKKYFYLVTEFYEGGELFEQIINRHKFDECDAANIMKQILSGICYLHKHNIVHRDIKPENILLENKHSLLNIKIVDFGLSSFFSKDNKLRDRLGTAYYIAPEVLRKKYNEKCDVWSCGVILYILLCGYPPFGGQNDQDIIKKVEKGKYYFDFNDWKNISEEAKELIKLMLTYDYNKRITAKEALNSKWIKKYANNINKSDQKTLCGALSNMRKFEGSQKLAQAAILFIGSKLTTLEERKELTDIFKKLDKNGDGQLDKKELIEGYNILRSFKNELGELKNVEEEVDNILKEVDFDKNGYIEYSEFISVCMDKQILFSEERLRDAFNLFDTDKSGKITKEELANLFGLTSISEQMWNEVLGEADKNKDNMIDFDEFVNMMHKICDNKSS

[6] = target: Plasmodium falciparum protein kinase 6 (PK6, PF3D7_1337100) (UniProt Q8IDW1); assay: PfPK6 kinase inhibitors, biochemical, TCAMS library (AID 1159586); conditions: recombinant PfPK6, Kinase-Glo ATP depletion luminescence
Sequence of Plasmodium falciparum protein kinase 6 (PK6, PF3D7_1337100) (Q8IDW1 1-305): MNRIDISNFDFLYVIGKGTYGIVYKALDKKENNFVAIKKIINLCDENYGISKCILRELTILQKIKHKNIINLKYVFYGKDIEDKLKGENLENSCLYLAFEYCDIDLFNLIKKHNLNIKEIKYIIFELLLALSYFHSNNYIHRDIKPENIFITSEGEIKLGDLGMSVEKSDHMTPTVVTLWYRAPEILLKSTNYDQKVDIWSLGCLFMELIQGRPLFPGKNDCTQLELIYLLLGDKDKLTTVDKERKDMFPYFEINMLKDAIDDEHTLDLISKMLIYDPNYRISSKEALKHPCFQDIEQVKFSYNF

[7] = target: Protein kinase 7 (PK7), Plasmodium falciparum 3D7 (PF3D7_0213400) (UniProt Q7YTF7); assay: inhibition of Plasmodium PK7 catalytic activity – biochemical, TCAMS antimalarial set, Kinase-Glo luminescence (AID 1159587); conditions: recombinant PfPK7, Kinase-Glo ATP depletion luminescence
Sequence of Protein kinase 7 (PK7), Plasmodium falciparum 3D7 (PF3D7_0213400) (Q7YTF7 1-343): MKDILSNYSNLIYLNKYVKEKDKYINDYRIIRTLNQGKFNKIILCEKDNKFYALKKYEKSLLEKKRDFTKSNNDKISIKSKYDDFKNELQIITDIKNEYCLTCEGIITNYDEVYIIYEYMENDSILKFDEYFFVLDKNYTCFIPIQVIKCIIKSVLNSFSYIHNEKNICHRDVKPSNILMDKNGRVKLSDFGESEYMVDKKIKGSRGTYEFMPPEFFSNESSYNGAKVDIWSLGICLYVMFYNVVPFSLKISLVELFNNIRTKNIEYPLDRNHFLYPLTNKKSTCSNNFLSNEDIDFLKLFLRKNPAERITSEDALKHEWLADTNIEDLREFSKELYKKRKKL

[8] = target: Calcium-dependent protein kinase 4 (Plasmodium falciparum (isolate 3D7)) (UniProt Q8IBS5); assay: PfCDPK4 kinase inhibitors, biochemical, TCAMS library (AID 1159588; cut-off not given, nearly all actives have IC50 up to about 0.91 µM); conditions: recombinant PfCDPK4, Kinase-Glo ATP depletion luminescence
Sequence of Calcium-dependent protein kinase 4 (Plasmodium falciparum (isolate 3D7)) (Q8IBS5 whole entry, looked up): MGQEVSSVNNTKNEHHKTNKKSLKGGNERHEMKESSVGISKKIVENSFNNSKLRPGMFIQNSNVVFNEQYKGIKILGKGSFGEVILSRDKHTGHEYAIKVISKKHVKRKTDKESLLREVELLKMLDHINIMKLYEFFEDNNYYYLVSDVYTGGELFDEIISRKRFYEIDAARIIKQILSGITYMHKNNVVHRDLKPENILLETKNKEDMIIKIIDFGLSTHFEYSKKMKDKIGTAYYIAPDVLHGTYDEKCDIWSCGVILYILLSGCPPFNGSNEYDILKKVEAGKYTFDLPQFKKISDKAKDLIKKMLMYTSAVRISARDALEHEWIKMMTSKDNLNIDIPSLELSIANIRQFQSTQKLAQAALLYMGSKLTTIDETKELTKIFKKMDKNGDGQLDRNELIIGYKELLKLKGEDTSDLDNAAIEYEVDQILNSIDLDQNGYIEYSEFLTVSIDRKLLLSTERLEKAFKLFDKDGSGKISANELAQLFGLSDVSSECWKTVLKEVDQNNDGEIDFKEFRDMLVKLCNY

Cc1cccc(-n2nc(C)c3c2NC(=O)CC3C(=O)c2ccc(Cl)s2)c1 (centres undefined)
active: growth inhibition [1] 85% | growth inhibition [4] 92%
inactive: inhibition [2] 13% | inhibition [3] -1% | outcome [5] | outcome [6] | outcome [7] | outcome [8]

Cc1ccc(N(CCC(=N)N)Cc2ccccc2)cc1
inactive: inhibition [2] 6% | inhibition [3] -3% | outcome [5] | outcome [6] | outcome [7] | outcome [8]
active: growth inhibition [1] 95% | growth inhibition [4] 96%

Cc1ccc(-c2csc(C)n2)c(C)c1
inactive: growth inhibition [1] -3% | inhibition [2] 12% | inhibition [3] 3% | outcome [5] | outcome [6] | outcome [7] | outcome [8]
active: growth inhibition [4] 98%

O=C(Nc1ccc2c(c1)CNCC2)c1ccc(-c2ccc(Cl)cc2)cc1
inactive: growth inhibition [1] 28% | inhibition [3] 6% | outcome [5] | outcome [6] | outcome [7] | outcome [8]
active: inhibition [2] 52% | growth inhibition [4] 96%

O=C(Nc1ccc(-c2cccc(-c3nc4ccc(C(F)(F)F)cc4[nH]3)c2)cc1)c1csnn1
inactive: growth inhibition [1] 25% | inhibition [2] 42% | inhibition [3] -2% | outcome [5] | outcome [6] | outcome [7] | outcome [8]
active: growth inhibition [4] 98%

CC(C)CCN1CCCN(Cc2cccc(NC(=O)c3ccc(-c4ccccc4)cc3)c2)CC1
active: growth inhibition [4] 92%
inactive: growth inhibition [1] 21% | inhibition [2] 27% | inhibition [3] 7% | outcome [5] | outcome [6] | outcome [7] | outcome [8]

COc1ccc(S(=O)(=O)NCCC2CCN(CCCCCNC(=O)C=Cc3ccc(Cl)c(Cl)c3)CC2)cc1
active: growth inhibition [4] 87%
inactive: growth inhibition [1] -2% | inhibition [2] 36% | inhibition [3] 5% | outcome [5] | outcome [6] | outcome [7] | outcome [8]

N#Cc1cc(C(=O)c2cc(Br)ccc2O)cn(C2CCCCC2)c1=O
active: growth inhibition [4] 89%
inactive: growth inhibition [1] 9% | inhibition [2] 3% | inhibition [3] 3% | outcome [5] | outcome [6] | outcome [7] | outcome [8]

O=C(COC(=O)c1cccc(S(=O)(=O)N2CCc3ccccc32)c1)NNC(=O)c1cccs1
inactive: growth inhibition [1] 4% | inhibition [2] 4% | inhibition [3] 3% | outcome [5] | outcome [6] | outcome [7] | outcome [8]
active: growth inhibition [4] 96%

CC[C@H](C)CNC(=O)c1ccnc(-c2ccc(CNCCCc3ccccc3)cc2)c1
active: growth inhibition [1] 84% | growth inhibition [4] 101%
inactive: inhibition [2] 17% | inhibition [3] -4% | outcome [5] | outcome [6] | outcome [7] | outcome [8]

CC(=O)Nc1cccc(C(=O)Nc2cccc(-c3cccc(-c4nc5ccc(F)cc5[nH]4)c3)c2)c1
active: inhibition [2] 51% | growth inhibition [4] 101%
inactive: growth inhibition [1] 44% | inhibition [3] -5% | outcome [5] | outcome [6] | outcome [7] | outcome [8]

Cc1ccc(Oc2ccc(NC(=O)CNc3ccccc3N3CCCC3=O)cc2)cc1
inactive: inhibition [2] 14% | inhibition [3] -5% | outcome [5] | outcome [6] | outcome [7] | outcome [8]
active: growth inhibition [1] 97% | growth inhibition [4] 98%

CC(O)c1cccc(-c2ccc(Nc3ccnc4cc(-c5nccs5)ccc34)cc2)c1 (centres undefined)
active: growth inhibition [1] 69% | growth inhibition [4] 91%
inactive: inhibition [2] 31% | inhibition [3] -1% | outcome [5] | outcome [6] | outcome [7] | outcome [8]

COc1ccc(CNC2Cc3ccccc3C2)cc1-c1ccc(S(=O)(=O)NCCN2CCCC2)s1
active: growth inhibition [1] 100% | inhibition [2] 89% | growth inhibition [4] 101%
inactive: inhibition [3] 4% | outcome [5] | outcome [6] | outcome [7] | outcome [8]

C=CCOC(=O)N1CCC(CNCc2cccc(-c3ccc(-c4nc5ccccc5[nH]4)s3)c2)C1 (centres undefined)
inactive: inhibition [2] 9% | inhibition [3] 0% | outcome [5] | outcome [6] | outcome [7] | outcome [8]
active: growth inhibition [1] 63% | growth inhibition [4] 99%

COCCNCc1ccc(-c2cccc(CNc3ccc(OC)cc3)c2)cc1
active: growth inhibition [4] 94%
inactive: growth inhibition [1] 2% | inhibition [2] 16% | inhibition [3] -1% | outcome [5] | outcome [6] | outcome [7] | outcome [8]

O=C(NCCCCN1CCC(C(c2ccccc2)c2ccccc2)CC1)c1ccc(NC(=O)c2ccc(Cl)cc2)cc1
active: growth inhibition [4] 100%
inactive: growth inhibition [1] 47% | inhibition [2] 12% | inhibition [3] -2% | outcome [5] | outcome [6] | outcome [7] | outcome [8]

CCCCc1ccc(C(=O)Nc2ccc3nc(N4CCN(C)CC4)cc(C)c3c2)cc1
inactive: growth inhibition [1] 21% | inhibition [2] 44% | inhibition [3] -6% | outcome [5] | outcome [6] | outcome [7] | outcome [8]
active: growth inhibition [4] 90%

Cc1nc(C)n(CC(=O)Nc2cccc(-c3cccc(-c4nc5ccc(C(F)(F)F)cc5[nH]4)c3)c2)n1
inactive: inhibition [3] -6% | outcome [5] | outcome [6] | outcome [7] | outcome [8]
active: growth inhibition [1] 96% | inhibition [2] 62% | growth inhibition [4] 100%

Cc1cccc(CN2CCCN(Cc3cccc(C(=O)Nc4ccc(C(C)(C)C)cc4)c3)CC2)c1
inactive: growth inhibition [1] 40% | inhibition [3] 4% | outcome [5] | outcome [6] | outcome [7] | outcome [8]
active: inhibition [2] 98% | growth inhibition [4] 89%

O=C(COc1cnc2ccccc2n1)Nc1ccccc1Sc1ccc(Cl)cc1
inactive: inhibition [2] 6% | inhibition [3] 6% | outcome [5] | outcome [6] | outcome [7] | outcome [8]
active: growth inhibition [1] 100% | growth inhibition [4] 100%

COc1cccc(NC(=O)Nc2ccc(Nc3nc(C)cc(N(C)C)n3)cc2)c1
active: growth inhibition [1] 100% | growth inhibition [4] 101%
inactive: inhibition [2] 14% | inhibition [3] 5% | outcome [5] | outcome [6] | outcome [7] | outcome [8]

CCc1ccc(NC(=O)N(CCCn2ccnc2)Cc2csc(-c3ccc(CNCc4ccccc4)cc3)n2)cc1
active: growth inhibition [4] 103%
inactive: growth inhibition [1] 39% | inhibition [2] 9% | inhibition [3] 3% | outcome [5] | outcome [6] | outcome [7] | outcome [8]

Cc1cc(NC2CCCC2)nc(Nc2ccccc2)n1
active: growth inhibition [1] 75% | growth inhibition [4] 100%
inactive: inhibition [2] 26% | inhibition [3] 0% | outcome [5] | outcome [6] | outcome [7] | outcome [8]

CCN(CC)CCCC(C)Nc1ccnc2ccc(-c3ccccc3)cc12 (centres undefined)
inactive: growth inhibition [1] 21% | inhibition [2] 0% | inhibition [3] 2% | outcome [5] | outcome [6] | outcome [7] | outcome [8]
active: growth inhibition [4] 98%

O=C(NC1CCN(Cc2ccccc2)CC1)c1cc(-c2cccnc2)nc2ccc(Cl)cc12
active: growth inhibition [4] 97%
inactive: growth inhibition [1] 26% | inhibition [2] -3% | inhibition [3] 1% | outcome [5] | outcome [6] | outcome [7] | outcome [8]

O=C(Nc1ccccc1)c1ccc(N2CCC(COc3cccc(C(F)(F)F)c3)CC2)nc1
active: growth inhibition [1] 83% | growth inhibition [4] 96%
inactive: inhibition [2] 11% | inhibition [3] -3% | outcome [5] | outcome [6] | outcome [7] | outcome [8]

COc1ccc(S(=O)(=O)N2CCOCC2)cc1NC(=O)c1cc2ccccc2o1
active: growth inhibition [4] 93%
inactive: growth inhibition [1] -1% | inhibition [2] 8% | inhibition [3] -2% | outcome [5] | outcome [6] | outcome [7] | outcome [8]

COc1ccc2nccc([C@@H](O)CN3CCC(NCc4ccc5c(c4)NC(=O)C(C)(C)O5)CC3)c2c1
inactive: inhibition [2] 6% | inhibition [3] 3% | outcome [5] | outcome [6] | outcome [7] | outcome [8]
active: growth inhibition [1] 70% | growth inhibition [4] 100%

CN1CCC(N(Cc2ccc(N3CCN(Cc4c[nH]c5ccc(Cl)cc45)CC3)nc2)C2CC2)CC1
active: growth inhibition [1] 76% | inhibition [2] 96% | growth inhibition [4] 100%
inactive: inhibition [3] -2% | outcome [5] | outcome [6] | outcome [7] | outcome [8]

COc1ccc2nccc([C@@H](O)CN3CCC(NCc4cc5ccccc5[nH]4)CC3)c2n1
active: growth inhibition [1] 55% | growth inhibition [4] 101%
inactive: inhibition [2] 17% | inhibition [3] 3% | outcome [5] | outcome [6] | outcome [7] | outcome [8]

Cc1cc(N(C)C)nc(Nc2ccc(NC(=O)c3c(F)cccc3F)cc2)n1
active: inhibition [2] 50% | growth inhibition [4] 94%
inactive: growth inhibition [1] 45% | inhibition [3] -1% | outcome [5] | outcome [6] | outcome [7] | outcome [8]

COc1cc(CCNc2nc(NCc3ccccc3-c3ccccc3)nc(N3CCC(N)CC3)n2)ccc1O
inactive: inhibition [2] 25% | inhibition [3] -4% | outcome [5] | outcome [6] | outcome [7] | outcome [8]
active: growth inhibition [1] 70% | growth inhibition [4] 100%

CC(C)(C)Oc1ccc(CC2NC3(C(=O)N(Cc4ccc(C(C)(C)C)cc4)c4ccccc43)C3C(=O)N(c4ccc(Br)cc4)C(=O)C23)cc1 (centres undefined)
inactive: inhibition [2] 24% | inhibition [3] 0% | outcome [5] | outcome [6] | outcome [7] | outcome [8]
active: growth inhibition [1] 94% | growth inhibition [4] 94%

O=C(NCCCCN1CCC(c2ccc3c(c2OCc2ccncc2)CCCC3)CC1)c1ccc(-c2ccc(C(F)(F)F)cc2)cc1
active: growth inhibition [1] 92% | inhibition [2] 96% | growth inhibition [4] 101%
inactive: inhibition [3] 3% | outcome [5] | outcome [6] | outcome [7] | outcome [8]

Cc1ccc(O)cc1Nc1ccnc2ccc(-c3csc(CNCCN4CCOCC4)n3)cc12
inactive: inhibition [2] -24% | inhibition [3] -2% | outcome [5] | outcome [6] | outcome [7] | outcome [8]
active: growth inhibition [1] 97% | growth inhibition [4] 101%

COCCNCc1cccc(-c2ccccc2CN(C(=O)c2ccc3c(c2)OCO3)c2ccc(OC)cc2)c1
active: growth inhibition [4] 90%
inactive: growth inhibition [1] 46% | inhibition [2] 6% | inhibition [3] 2% | outcome [5] | outcome [6] | outcome [7] | outcome [8]

O=C(CN(c1cccc(C(F)(F)F)c1)S(=O)(=O)c1ccc(Cl)cc1)NCCC(c1ccccc1)c1ccccc1
inactive: inhibition [2] 14% | inhibition [3] -2% | outcome [5] | outcome [6] | outcome [7] | outcome [8]
active: growth inhibition [1] 50% | growth inhibition [4] 94%
